# Experimental data taken from PubChem BioAssay (EPA / NIEHS).
# “And” between values parts separate entries of the source, which are not always exact repeats. Identical values can stand only once. The source made the active and inactive calls. How the source made its calls: active means hit-call score of the fitted dose curve at least 0.9, where 1 is the maximum; inactive means score below 0.9.
# Key:
# [1] = read-out: Thrombomodulin, THBD (gene 7056); assay: BSK_3C_Thrombomodulin: BioMAP Diversity Plus: 3C Assay for Thrombomodulin Biomarker Activity (AID 2283029); settings: primary human endothelial cells (HUVEC); actives raise or lower the signal
# Summary of the method: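 ELISA measurement of thrombomodulin on HUVEC surface 24 h after chemical dosing; activity fitted in both directions relative to DMSO vehicle.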
# [2] = read-out: Urokinase-type plasminogen activator receptor (uPAR), PLAUR (gene 5329); assay: BSK_4H_uPAR: BioMAP Diversity Plus: 4H Assay for Urokinase-type plasminogen activator receptor (uPAR) Biomarker Activity (AID 2283030); settings: primary human endothelial cells (HUVEC); actives raise or lower the signal
# Summary of the method: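 Primary human umbilical vein endothelial cells were exposed to chemical for 24 h before cell-surface uPAR was quantified by ELISA. Activity was fitted bidirectionally against the DMSO negative control baseline.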
# [3] = read-out: Vascular endothelial growth factor receptor 2 (Homo sapiens) (UniProt P35968); assay: BSK_4H_VEGFRII: BioMAP Diversity Plus: 4H Assay for Vascular endothelial growth factor receptor 2 (VEGFR2) Biomarker Activity (AID 2283031); settings: primary human endothelial cells (HUVEC); actives raise or lower the signal;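 on AC50: cell-surface VEGFR2 protein level quantified by ELISA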
# Summary of the method: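 Primary human umbilical vein endothelial cells in the BioMAP 4H system were dosed with test chemical, and 24 h later VEGFRII was measured by ELISA. Activity was fitted bidirectionally against DMSO as negative control and baseline.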
# [4] = read-out: Human Leukocyte Antigen - DR isotype (HLADR), HLA-DRA (gene 3122); assay: BSK_BE3C_HLADR: BioMAP Diversity Plus: BE3C Assay for Human Leukocyte Antigen - DR isotype (HLADR) Biomarker Activity (AID 2283032); settings: primary human bronchial epithelial cells; actives raise or lower the signal
# Summary of the method: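 Cell-surface HLA-DR ELISA readout at 24 h after dosing in the BE3C primary human lung bronchial epithelial system; gain or loss of signal against DMSO, with parallel sulforhodamine B staining of total protein for overt cytotoxicity.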
# [5] = read-out: Vascular cell adhesion molecule 1 (VCAM1), VCAM1 (gene 7412); assay: BSK_4H_VCAM1: BioMAP Diversity Plus: 4H Assay for Vascular cell adhesion molecule 1 (VCAM1) Biomarker Activity (AID 2283033); settings: primary human endothelial cells (HUVEC); actives raise or lower the signal;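 on outcome: cell-surface VCAM-1 protein measured by ELISA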
# Summary of the method: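 VCAM-1 ELISA read 24 h after chemical dosing of HUVEC in the BioMAP 4H system, with gain or loss of signal fitted relative to DMSO. Parallel SRB staining (560 nm) checked overt cytotoxicity.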
# [6] = read-out: Monokine induced gamma interferon (MIG), CXCL9 (gene 4283); assay: BSK_BE3C_MIG: BioMAP Diversity Plus: BE3C Assay for Monokine induced gamma interferon (MIG) Biomarker Activity (AID 2283035); settings: primary human bronchial epithelial cells; actives raise or lower the signal
# Summary of the method: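 hu bronchial epithelial 1° cells, 24 h cpd; MIG by ELISA; bidirectional fit, DMSO = baseline.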
# [7] = read-out: Plasminogen activator inhibitor-1 (PAI1), SERPINE1 (gene 5054); assay: BSK_BE3C_PAI1: BioMAP Diversity Plus: BE3C Assay for Plasminogen activator inhibitor-1 (PAI1) Biomarker Activity (AID 2283037); settings: primary human bronchial epithelial cells; actives raise or lower the signal
# Summary of the method: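 PAI-1 was measured by ELISA in human primary bronchial epithelial cultures 24 h after chemical dosing, with cytotoxicity checked by SRB total-protein staining in parallel cultures. Activity was fitted in both directions relative to DMSO.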
# [8] = read-out: urokinase plasminogen activator (uPA), PLAU (gene 5328); assay: BSK_BE3C_uPA: BioMAP Diversity Plus: BE3C Assay for urokinase plasminogen activator (uPA) Biomarker Activity (AID 2283038); settings: primary human bronchial epithelial cells; actives raise or lower the signal;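 on outcome: uPA protein level quantified by ELISA in cell cultures; uPA read one day after compound addition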
# Summary of the method: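 Human primary bronchial epithelial cells were exposed to chemical for 24 h, then uPA levels were measured by ELISA. Responses were fitted bidirectionally against DMSO as negative control and baseline. Parallel SRB staining of total protein gauged overt cytotoxicity.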
# [9] = read-out: Interleukin-6 (IL6), IL6 (gene 3569); assay: BSK_CASM3C_IL6: BioMAP Diversity Plus: CASM3C Assay for Interleukin-6 (IL6) Biomarker Activity for (AID 2283040); settings: primary human coronary artery smooth muscle cells; actives raise or lower the signal
# [10] = read-out: Tissue plasminogen activator (tPA), PLAT (gene 5327); assay: BSK_BE3C_tPA: BioMAP Diversity Plus: BE3C Assay for Tissue plasminogen activator (tPA) Biomarker Activity (AID 2283041); settings: primary human bronchial epithelial cells; actives raise or lower the signal;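 on outcome: tPA level quantified by ELISA one day after compound addition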
# Summary of the method: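 tPA measured by ELISA 24 h after dosing human primary bronchial epithelial cells (BE3C system). Changes in either direction were fitted against DMSO. Parallel cultures were stained with SRB to flag overt cytotoxicity.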
# [11] = read-out: Interleukin-8 (IL8), CXCL8 (gene 3576); assay: BSK_CASM3C_IL8: BioMAP Diversity Plus: CASM3C Assay for Interleukin-8 (IL8) Biomarker Activity (AID 2283042); settings: primary human coronary artery smooth muscle cells; actives raise or lower the signal;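 further: IL-8 protein level quantified by ELISA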
# [12] = read-out: Human Leukocyte Antigen - DR isotype (HLADR), HLA-DRA (gene 3122); assay: BSK_CASM3C_HLADR: BioMAP Diversity Plus: CASM3C Assay for Human Leukocyte Antigen - DR isotype (HLADR) Biomarker Activity (AID 2283043); settings: primary human coronary artery smooth muscle cells; actives raise or lower the signal;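 further: cell-surface HLA-DR protein level quantified by ELISA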
# [13] = read-out: Monocyte Chemoattractant Protein-1 (MCP1), CCL2 (gene 6347); assay: BSK_CASM3C_MCP1: BioMAP Diversity Plus: CASM3C Assay for Monocyte Chemoattractant Protein-1 (MCP1) Biomarker Activity (AID 2283046); settings: primary human coronary artery smooth muscle cells; actives raise or lower the signal;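 further: MCP-1 level quantified by ELISA 24 h after dosing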
# [14] = BSK_CASM3C_Proliferation: Cell Proliferation Assessment in the BioMAP Diversity Plus: CASM3C Assay (AID 2283047); settings: primary human coronary artery smooth muscle cells;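 further: sulforhodamine B total protein stain as relative cell number at 560 nm; sub-confluent cells exposed 48 h before staining; fitted both ways against DMSO so gain or loss of cell number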
# [15] = read-out: Monokine induced gamma interferon (MIG), CXCL9 (gene 4283); assay: BSK_CASM3C_MIG: BioMAP Diversity Plus: CASM3C Assay for Monokine induced gamma interferon (MIG) Biomarker Activity (AID 2283048); settings: primary human coronary artery smooth muscle cells; actives raise or lower the signal
# [16] = read-out: Thrombomodulin, THBD (gene 7056); assay: BSK_CASM3C_Thrombomodulin: BioMAP Diversity Plus: CASM3C Assay for Thrombomodulin Biomarker Activity (AID 2283051); settings: primary human coronary artery smooth muscle cells; actives raise or lower the signal;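 further: thrombomodulin protein level measured by ELISA 24 h after dosing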
# [17] = read-out: Tissue Factor, F3 (gene 2152); assay: BSK_CASM3C_TissueFactor: BioMAP Diversity Plus: CASM3C Assay for Tissue Factor Biomarker Activity (AID 2283052); settings: primary human coronary artery smooth muscle cells; actives raise or lower the signal;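 further: cell surface tissue factor protein level read by ELISA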
# [18] = read-out: Urokinase-type plasminogen activator receptor (uPAR), PLAUR (gene 5329); assay: BSK_CASM3C_uPAR: BioMAP Diversity Plus: CASM3C Assay for Urokinase-type plasminogen activator receptor (uPAR) Biomarker Activity (AID 2283054); settings: primary human coronary artery smooth muscle cells; actives raise or lower the signal;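 further: cell-surface uPAR protein level quantified by ELISA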
# [19] = read-out: Collagen III, COL3A1 (gene 1281); assay: BSK_hDFCGF_CollagenIII: BioMAP Diversity Plus: hDFCGF Assay for Collagen III Biomarker Activity (AID 2283056); settings: primary human foreskin fibroblasts; actives raise or lower the signal
# Summary of the method: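 Human foreskin primary fibroblasts were exposed to test chemicals for 24 h, after which collagen III was quantified by ELISA. Activity was fitted bidirectionally against DMSO as negative control and baseline.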
# [20] = read-out: Epidermal growth factor receptor (EGFR), EGFR (gene 1956); assay: BSK_hDFCGF_EGFR: BioMAP Diversity Plus: hDFCGF Assay for Epidermal growth factor receptor (EGFR) Biomarker Activity (AID 2283057); settings: primary human foreskin fibroblasts; actives raise or lower the signal
# Summary of the method: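 EGFR levels by ELISA in human dermal fibroblast cultures, 24 h post-treatment, fitted bidirectionally versus DMSO. Parallel wells stained with sulforhodamine B to detect overt cytotoxicity.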
smiles,measurement,setting,value
CCC(C)=NO,outcome,[1],inactive
same,outcome,[2],inactive
same,outcome,[3],inactive
same,outcome,[4],inactive
same,outcome,[5],inactive
same,outcome,[6],inactive
same,outcome,[7],inactive
same,outcome,[8],inactive
same,outcome,[9],inactive
same,outcome,[10],inactive
same,outcome,[11],inactive
same,outcome,[12],inactive
same,outcome,[13],inactive
same,outcome,[14],inactive
same,outcome,[15],inactive
same,outcome,[16],inactive
same,outcome,[17],inactive
same,outcome,[18],inactive
same,outcome,[19],inactive
same,outcome,[20],inactive
CC[N+](CC)(CC(=O)Nc1c(C)cccc1C)Cc1ccccc1 (tested in a mixture with another compound),outcome,[1],inactive
same,outcome,[2],inactive
same,outcome,[3],inactive
same,outcome,[4],inactive
same,outcome,[5],inactive
same,outcome,[6],inactive
same,outcome,[7],inactive
same,outcome,[8],inactive
same,outcome,[9],inactive
same,outcome,[10],inactive
same,outcome,[11],inactive
same,outcome,[12],inactive
same,outcome,[13],inactive
same,outcome,[14],inactive
same,outcome,[15],inactive
same,outcome,[16],inactive
same,outcome,[17],inactive
same,outcome,[18],inactive
same,outcome,[19],inactive
same,outcome,[20],inactive
CCCCCCCCCCCCCCCCCC[N+](C)(C)C,AC50,[1],2.9 µM (active)
same,outcome,[2],inactive
same,AC50,[3],1.23 µM (active)
same,AC50,[4],2.52 µM (active)
same,AC50,[5],1.42 µM (active)
same,AC50,[6],3.82 µM (active)
same,outcome,[7],inactive
same,AC50,[8],7.3 µM (active)
same,AC50,[9],8.51 µM (active)
same,AC50,[10],1.32 µM (active)
same,AC50,[11],9.19 µM (active)
same,AC50,[12],3.33 µM (active)
same,AC50,[13],3.5 µM (active)
same,AC50,[14],2.09 µM (active)
same,AC50,[15],9.22 µM (active)
same,outcome,[16],inactive
same,AC50,[17],3.27 µM (active)
same,AC50,[18],6.31 µM (active)
same,outcome,[19],inactive
same,AC50,[20],2.81 µM (active)
CN(C)c1ccc(C(c2ccccc2)c2ccc(N(C)C)cc2)cc1,outcome,[1],inactive
same,outcome,[2],inactive
same,AC50,[3],5.36 µM (active)
same,outcome,[4],inactive
same,AC50,[5],20 µM (active)
same,outcome,[6],inactive
same,AC50,[7],10.9 µM (active)
same,outcome,[8],inactive
same,AC50,[9],9.64 µM (active)
same,AC50,[10],6.47 µM (active)
same,outcome,[11],inactive
same,outcome,[12],inactive
same,outcome,[13],inactive
same,AC50,[14],9.42 µM (active)
same,outcome,[15],inactive
same,AC50,[16],1.26 µM (active)
same,AC50,[17],7.33 µM (active)
same,outcome,[18],inactive
same,AC50,[19],10.7 µM (active)
same,outcome,[20],inactive
CC[N+](CC)(CC(=O)Nc1c(C)cccc1C)Cc1ccccc1,outcome,[1],inactive
same,outcome,[2],inactive
same,outcome,[3],inactive
same,outcome,[4],inactive
same,outcome,[5],inactive
same,outcome,[6],inactive
same,outcome,[7],inactive
same,outcome,[8],inactive
same,outcome,[9],inactive
same,outcome,[10],inactive
same,outcome,[11],inactive
same,outcome,[12],inactive
same,outcome,[13],inactive
same,outcome,[14],inactive
same,outcome,[15],inactive
same,outcome,[16],inactive
same,outcome,[17],inactive
same,outcome,[18],inactive
same,outcome,[19],inactive
same,outcome,[20],inactive
COC(=O)/C=C\C(=O)OC,outcome,[1],inactive
same,outcome,[2],inactive
same,outcome,[3],inactive
same,AC50,[4],10.7 µM (active)
same,AC50,[5],17.7 µM (active)
same,outcome,[6],inactive
same,outcome,[7],inactive
same,outcome,[8],inactive
same,outcome,[9],inactive
same,outcome,[10],inactive
same,outcome,[11],inactive
same,AC50,[12],5.11 µM (active)
same,outcome,[13],inactive
same,outcome,[14],inactive
same,outcome,[15],inactive
same,outcome,[16],inactive
same,outcome,[17],inactive
same,outcome,[18],inactive
same,outcome,[19],inactive
same,outcome,[20],inactive
CN(C)Cc1cc(C(C)(C)C)c(O)c(C(C)(C)C)c1,outcome,[1],inactive
same,outcome,[2],inactive
same,outcome,[3],inactive
same,outcome,[4],inactive
same,outcome,[5],inactive
same,outcome,[6],inactive
same,outcome,[7],inactive
same,outcome,[8],inactive
same,outcome,[9],inactive
same,outcome,[10],inactive
same,outcome,[11],inactive
same,outcome,[12],inactive
same,outcome,[13],inactive
same,outcome,[14],inactive
same,outcome,[15],inactive
same,outcome,[16],inactive
same,outcome,[17],inactive
same,outcome,[18],inactive
same,AC50,[19],26.9 µM (active) and 20 µM (active)
same,outcome,[20],inactive
CCCCCCCCCCC1CO1 (stereo not given),outcome,[1],inactive
same,AC50,[2],30.1 µM (active)
same,AC50,[3],34.7 µM (active)
same,AC50,[4],31.2 µM (active)
same,AC50,[5],33.8 µM (active)
same,outcome,[6],inactive
same,outcome,[7],inactive
same,outcome,[8],inactive
same,outcome,[9],inactive
same,outcome,[10],inactive
same,outcome,[11],inactive
same,outcome,[12],inactive
same,AC50,[13],6.3 µM (active)
same,outcome,[14],inactive
same,outcome,[15],inactive
same,outcome,[16],inactive
same,AC50,[17],30.2 µM (active)
same,AC50,[18],34.3 µM (active)
same,AC50,[19],20 µM (active)
same,outcome,[20],inactive
